Data as given in the supplement of paper PMC10981050.
Where “and” joins values, the source holds several entries; their conditions need not be identical. Identical values can stand only once. Counter-ions that a name gives are not always drawn.

How the values were obtained:
Assay in all cases: cell viability relative to vehicle control; higher = less cytotoxic
Settings in all cases: 10 µM
K562 = system: K562
Procedure, shortened: (§1)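 After removal of identity-inconsistent compounds, the Selleck bioactive, kinase and epigenetic probe libraries were screened on CRISPR-edited mutant clones and isogenic wild-type clones of four leukaemia lines. Plates were 384-well, each well holding 2000 cells in 50 µL medium and receiving a single 10 µM acoustically dispensed dose. CellTiter-Glo luminescence was read 48 h later, after the supernatant was taken off. Genedata Screener was used to express viability as percent of the on-plate vehicle control.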

MARIMO = system: MARIMO
Procedure, shortened: as §1

MOLM14 = system: MOLM14
Procedure, shortened: as §1

OCI-AML2 = system: OCI-AML2
Procedure, shortened: as §1

Compound	cell viability (K562; SRSF2 genotype: SRSF2 P95H/wt)	cell viability (K562; SRSF2 genotype: SRSF2 wt/wt) [%]	cell viability (MARIMO; SRSF2 genotype: SRSF2 P95H/wt) [%]	cell viability (MARIMO; SRSF2 genotype: SRSF2 wt/wt) [%]	cell viability (MOLM14; SRSF2 genotype: SRSF2 P95H/wt) [%]	cell viability (MOLM14; SRSF2 genotype: SRSF2 wt/wt) [%]	cell viability (OCI-AML2; SRSF2 genotype: P95H/wt) [%]	cell viability (OCI-AML2; SRSF2 genotype: wt/wt) [%]
O=C(O)CCCC[C@@H]1CCSS1 (racemic) [Thioctic acid]	94.1% and 87.7%	88.3	93.1	99.4	92.8	94.1	97.1	98.9
Cc1ccc(NC(=O)c2ccc(CN3CCN(C)CC3)cc2)cc1Nc1nccc(-c2cccnc2)n1 [Imatinib (STI571)]	12.8% and 26.4%	16.5	101	103	85	95	82.6	72.3
CC(=O)OCC(=O)[C@@]12OC(C)(C)O[C@@H]1C[C@H]1[C@@H]3C[C@H](F)C4=CC(=O)C=C[C@]4(C)[C@@]3(F)[C@@H](O)C[C@@]12C [Fluocinonide (Vanos)]	100% and 105%	108	110	106	107	94.8	111	117
C=C1C2CCC(C2)C1(C)CCC=C(C)CO (stereo not drawn) [Santalol]	106% and 103%	98.6	105	94.3	106	104	102	101
COC(=O)N[C@H](C(=O)N1CCC[C@H]1c1ncc(-c2ccc(-c3ccc(-c4cnc([C@@H]5CCCN5C(=O)[C@@H](NC(=O)OC)C(C)C)[nH]4)cc3)cc2)[nH]1)C(C)C	93.2% and 92%	89.7	72.4	83.9	78.2	88.5	84.6	84.3
CC(=O)OC1CC2CCC1(C)C2(C)C (stereo not drawn) [Bornyl acetate]	109% and 107%	114	107	107	98.8	104	110	107
C=C[C@]1(C)C[C@@H](OC(=O)CSCCN(CC)CC)[C@]2(C)[C@H](C)CC[C@]3(CCC(=O)[C@H]32)[C@@H](C)[C@@H]1O [Tiamulin]	83.5% and 81.7%	90.1	75.6	92.8	84	87.9	86.1	79.5
CC1=CC(=O)NS(=O)(=O)O1 [Acesulfame Potassium]	96.3% and 96.7%	96.3	98.1	94.4	98.9	97.8	89.1	105
CC[C@H](Nc1ncnc2[nH]cnc12)c1nc2cccc(F)c2c(=O)n1-c1ccccc1	84.3% and 82.3%	88.8	65.6	70.5	57.3	54.8	51.2	58.6
CCC(=O)Nc1cccc(Oc2nc(Nc3ccc(N4CCN(C)CC4)cc3OC)ncc2Cl)c1	90.9% and 97.3%	90.6	70.3	68.3	39.9	40.7	61.2	59.2
NC(=O)CCCSc1nc(N)nc(-c2c(Cl)cc3c4c(cccc24)COC3)n1	18.9% and 27.3%	22.6	29.3	24.6	2.36	2.58	16.6	19.6
O=c1c2ccccc2nc(C=Cc2cccnc2)n1Cc1ccccc1	86.8% and 86.9%	79.8	74.3	90.1	78.5	82.6	78.4	75.9
C[n+]1c2n(c(=O)c3ccccc31)CCc1c-2[nH]c2ccccc12 [Dehydroevodiamine hydrochloride]	94.4% and 99.8%	89.2	91.7	100	92.8	92.9	86.8	96.2
CCO[C@@H]1OC(=O)C[C@@H]1NC(=O)[C@@H]1CCCN1C(=O)[C@@H](NC(=O)c1ccc(N)c(Cl)c1)C(C)(C)C [Belnacasan (VX-765)]	99.5% and 102%	94	95.2	104	97.7	98.1	103	104
CC1(C)[C@@H](O[C@H]2O[C@H](C(=O)O)[C@@H](O)[C@H](O)[C@H]2O[C@@H]2O[C@H](C(=O)O)[C@@H](O)[C@H](O)[C@H]2O)CC[C@]2(C)[C@H]3C(=O)C=C4[C@@H]5C[C@@](C)(C(=O)O)CC[C@]5(C)CC[C@@]4(C)[C@]3(C)CC[C@@H]12 [Ammonium Glycyrrhizinate (AMGZ)]	101% and 111%	107	107	102	104	106	112	95.4
CCCc1nn(C)c2c(=O)[nH]c(-c3cc(S(=O)(=O)N4CCN(C)CC4)ccc3OCC)nc12 [Sildenafil citrate]	100% and 106%	103	106	108	108	111	118	109
CC(C)(C)C(=O)N1N=CC[C@H]1c1ccccc1	101% and 98.4%	104	107	108	95.5	103	97.2	103
N#C[C@@H]1CCCN1C(=O)CNC12CC3CC(CC(O)(C3)C1)C2 [Vildagliptin (LAF-237)]	87.8% and 87.2%	84.8	81.8	88.6	83.9	89	88.8	87.7
c1ccc(-c2nn3c(c2-c2ccnc4cc(OCCN5CCOCC5)ccc24)CCC3)nc1	104% and 111%	97.1	106	120	105	110	108	117
CC(=O)O[C@]1(C(C)=O)CC[C@H]2[C@@H]3C[C@H](C)C4=CC(=O)C=C[C@]4(C)[C@@]3(F)[C@@H](O)C[C@@]21C [Fluorometholone Acetate]	93.4% and 95.3%	85.4	96.4	105	97.6	93.5	99.5	113
COc1c(N2C[C@@H]3CCCN[C@@H]3C2)c(F)cc2c(=O)c(C(=O)O)cn(C3CC3)c12 [Moxifloxacin hydrochloride]	104% and 99.6%	93.3	101	105	92.9	98.5	90.4	97.2
